Laboratory results reported in the supplement of paper PMC10849652.
About 7,900 targets were measured; listed, in parts, are those with a hit and a random draw of the rest. About 0.6% of all pairs of compound and target were hits. Unmarked numbers belong to inactive results.

Columns and labels:
Assay in all cases: log2 fold change, soluble protein after heating vs DMSO (PISA); higher = thermal stabilisation; K562 cells, 10 uM, 30 min; active = over 0.2 and 3.5 SD of the protein, either way, in both replicates (recomputed)
saracatinib = compound: CN1CCN(CCOc2cc(OC3CCOCC3)c3c(Nc4c(Cl)ccc5c4OCO5)ncnc3c2)CC1 [saracatinib]
Outline: (§1)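 Values are thermal stability changes relative to control samples and are taken from duplicates. They are stated as log2 fold changes. Before quantification by TMTpro 16plex LC-MS/MS with equalised channel sums, K562 cells at 2×10^6 cells/mL were treated with 10 μM compound for 30 min, heated in aliquots for 3 min across 48°C-58°C, pooled, extracted in PBS with 0.5% NP-40 at 4°C, and centrifuged at 21,000xg for 90 min to give the soluble supernatant.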

sotrastaurin = compound: CN1CCN(c2nc(C3=C(c4c[nH]c5ccccc45)C(=O)NC3=O)c3ccccc3n2)CC1 [sotrastaurin]
Outline: as §1

alvocidib = compound: CN1CC[C@H](c2c(O)cc(O)c3c(=O)cc(-c4ccccc4Cl)oc23)[C@H](O)C1 [alvocidib]
Outline: as §1

Tubastatin A = compound: CN1CCc2c(c3ccccc3n2Cc2ccc(C(=O)NO)cc2)C1 [Tubastatin A]
Outline: as §1

[1] = compound: CNC(=O)C1=CC=CC=C1NC2=NC(=NC=C2Cl)NC3=C(C=C(C=C3)N4CCOCC4)OC
Outline: as §1

defactinib = compound: CNC(=O)c1ccc(Nc2ncc(C(F)(F)F)c(NCc3nccnc3N(C)S(C)(=O)=O)n2)cc1 [defactinib]
Outline: as §1

rucaparib = compound: CNCc1ccc(-c2[nH]c3cc(F)cc4c3c2CCNC4=O)cc1 [rucaparib]
Outline: as §1

[2] = compound: CNc1nc(-c2ccc3c(N)n[nH]c3c2)cc(N2C[C@@H](C(=O)NC3CCCCC3)CC[C@H]2C)n1
Outline: as §1

encorafenib = compound: COC(=O)N[C@@H](C)CNc1nccc(-c2cn(C(C)C)nc2-c2cc(Cl)cc(NS(C)(=O)=O)c2F)n1 [encorafenib]
Outline: as §1

[3] = compound: COC(=O)[C@H](CCSC)NC(=O)C1=C(C=C(C=C1)NC[C@H](CS)N)C2=CC=CC=C2
Outline: as §1

[4] = compound: COC1=CC=C(C=C1)CN2C=CC3=C2C=C(C=C3)C(=O)NO
Outline: as §1

filanesib = compound: CON(C)C(=O)N1N=C(c2cc(F)ccc2F)S[C@@]1(CCCN)c1ccccc1 [filanesib]
Outline: as §1

zotarolimus = compound: CO[C@H]1C[C@@H]2CC[C@@H](C)[C@@](O)(O2)C(=O)C(=O)N2CCCC[C@H]2C(=O)O[C@H]([C@H](C)C[C@@H]2CC[C@H](n3cnnn3)[C@H](OC)C2)CC(=O)[C@H](C)/C=C(\C)[C@@H](O)[C@@H](OC)C(=O)[C@H](C)C[C@H](C)/C=C/C=C/C=C/1C [zotarolimus]
Outline: as §1

idasanutlin = compound: COc1cc(C(=O)O)ccc1NC(=O)[C@@H]1N[C@@H](CC(C)(C)C)[C@](C#N)(c2ccc(Cl)cc2F)[C@H]1c1cccc(Cl)c1F [idasanutlin]
Outline: as §1

alisertib = compound: COc1cc(Nc2ncc3c(n2)-c2ccc(Cl)cc2C(c2c(F)cccc2OC)=NC3)ccc1C(=O)O [alisertib]
Outline: as §1

[5] = compound: COc1cc2nc(-c3cc(F)ccc3O)nc(N[C@@H]3CNC[C@H]3C(C)(C)O)c2cc1OC
Outline: as §1

gefitinib = compound: COc1cc2ncnc(Nc3ccc(F)c(Cl)c3)c2cc1OCCCN1CCOCC1 [gefitinib]
Outline: as §1

[6] = compound: COc1cccc2cc(-c3nc([C@H]4CC[C@H](C(=O)O)CC4)n4ncnc(N)c34)[nH]c12
Outline: as §1

lapatinib = compound: CS(=O)(=O)CCNCc1ccc(-c2ccc3ncnc(Nc4ccc(OCc5cccc(F)c5)c(Cl)c4)c3c2)o1 [lapatinib]
Outline: as §1

pictilisib = compound: CS(=O)(=O)N1CCN(Cc2cc3nc(-c4cccc5[nH]ncc45)nc(N4CCOCC4)c3s2)CC1 [pictilisib]
Outline: as §1

Chain of UniProt Q5TFE4 (Q5TFE4 whole entry, looked up): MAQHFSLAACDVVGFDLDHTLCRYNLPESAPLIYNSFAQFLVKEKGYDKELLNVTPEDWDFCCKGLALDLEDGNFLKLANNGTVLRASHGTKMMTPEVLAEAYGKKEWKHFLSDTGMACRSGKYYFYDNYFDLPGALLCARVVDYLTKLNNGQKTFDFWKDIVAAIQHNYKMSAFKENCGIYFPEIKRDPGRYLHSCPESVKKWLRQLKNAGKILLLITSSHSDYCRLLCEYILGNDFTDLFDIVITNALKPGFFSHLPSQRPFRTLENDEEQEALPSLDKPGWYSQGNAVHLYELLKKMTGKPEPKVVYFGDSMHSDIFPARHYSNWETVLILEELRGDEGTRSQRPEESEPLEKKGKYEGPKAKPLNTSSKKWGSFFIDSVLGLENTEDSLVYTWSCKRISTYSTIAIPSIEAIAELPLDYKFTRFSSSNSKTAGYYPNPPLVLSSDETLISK
Chain of UniProt Q99549 (Q99549 whole entry, looked up): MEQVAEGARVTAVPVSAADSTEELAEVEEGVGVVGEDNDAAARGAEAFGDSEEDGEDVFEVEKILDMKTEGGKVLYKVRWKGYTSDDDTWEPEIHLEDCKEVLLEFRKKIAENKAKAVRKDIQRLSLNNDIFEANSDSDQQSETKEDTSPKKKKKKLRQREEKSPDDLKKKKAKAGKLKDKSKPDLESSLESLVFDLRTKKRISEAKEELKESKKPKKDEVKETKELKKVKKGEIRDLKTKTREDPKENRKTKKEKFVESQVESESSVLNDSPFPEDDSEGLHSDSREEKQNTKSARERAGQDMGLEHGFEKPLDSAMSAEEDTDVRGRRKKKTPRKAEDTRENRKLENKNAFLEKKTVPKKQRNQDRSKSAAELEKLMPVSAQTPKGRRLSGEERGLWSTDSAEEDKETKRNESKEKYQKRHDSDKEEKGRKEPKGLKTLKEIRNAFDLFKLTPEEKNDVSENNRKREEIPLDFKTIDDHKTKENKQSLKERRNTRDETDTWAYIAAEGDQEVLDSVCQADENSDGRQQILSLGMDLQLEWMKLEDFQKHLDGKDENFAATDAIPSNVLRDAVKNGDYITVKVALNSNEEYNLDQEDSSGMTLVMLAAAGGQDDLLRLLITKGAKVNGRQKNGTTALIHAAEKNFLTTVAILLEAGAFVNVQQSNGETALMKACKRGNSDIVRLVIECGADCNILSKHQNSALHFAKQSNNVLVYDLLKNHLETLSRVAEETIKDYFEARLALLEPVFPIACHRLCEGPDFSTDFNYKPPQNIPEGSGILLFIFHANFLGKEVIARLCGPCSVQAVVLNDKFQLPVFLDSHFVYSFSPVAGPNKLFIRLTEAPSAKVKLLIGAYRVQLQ
Chain of UniProt O60890 (O60890 whole entry, looked up): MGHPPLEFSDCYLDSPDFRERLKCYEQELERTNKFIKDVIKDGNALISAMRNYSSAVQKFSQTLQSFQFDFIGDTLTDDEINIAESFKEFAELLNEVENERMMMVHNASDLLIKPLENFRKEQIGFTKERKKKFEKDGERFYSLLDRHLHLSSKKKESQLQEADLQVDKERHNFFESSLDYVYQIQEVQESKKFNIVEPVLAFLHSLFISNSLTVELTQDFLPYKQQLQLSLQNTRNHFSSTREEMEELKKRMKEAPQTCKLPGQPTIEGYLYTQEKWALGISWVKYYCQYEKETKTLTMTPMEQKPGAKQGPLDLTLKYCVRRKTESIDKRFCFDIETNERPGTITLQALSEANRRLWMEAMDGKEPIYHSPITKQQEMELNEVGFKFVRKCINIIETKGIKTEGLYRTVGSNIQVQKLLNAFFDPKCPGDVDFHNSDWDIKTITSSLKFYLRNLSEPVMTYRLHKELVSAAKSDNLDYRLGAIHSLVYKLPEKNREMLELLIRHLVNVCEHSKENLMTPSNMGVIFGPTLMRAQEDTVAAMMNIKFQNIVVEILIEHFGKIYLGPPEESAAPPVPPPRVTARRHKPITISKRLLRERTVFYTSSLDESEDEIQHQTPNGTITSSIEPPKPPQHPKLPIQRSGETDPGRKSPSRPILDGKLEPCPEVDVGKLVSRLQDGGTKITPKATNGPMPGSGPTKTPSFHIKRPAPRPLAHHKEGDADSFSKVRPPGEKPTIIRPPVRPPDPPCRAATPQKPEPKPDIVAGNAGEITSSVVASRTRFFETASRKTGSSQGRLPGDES
Chain of MTHFD1, A0A384N5Y3 (A0A384N5Y3 whole entry, looked up): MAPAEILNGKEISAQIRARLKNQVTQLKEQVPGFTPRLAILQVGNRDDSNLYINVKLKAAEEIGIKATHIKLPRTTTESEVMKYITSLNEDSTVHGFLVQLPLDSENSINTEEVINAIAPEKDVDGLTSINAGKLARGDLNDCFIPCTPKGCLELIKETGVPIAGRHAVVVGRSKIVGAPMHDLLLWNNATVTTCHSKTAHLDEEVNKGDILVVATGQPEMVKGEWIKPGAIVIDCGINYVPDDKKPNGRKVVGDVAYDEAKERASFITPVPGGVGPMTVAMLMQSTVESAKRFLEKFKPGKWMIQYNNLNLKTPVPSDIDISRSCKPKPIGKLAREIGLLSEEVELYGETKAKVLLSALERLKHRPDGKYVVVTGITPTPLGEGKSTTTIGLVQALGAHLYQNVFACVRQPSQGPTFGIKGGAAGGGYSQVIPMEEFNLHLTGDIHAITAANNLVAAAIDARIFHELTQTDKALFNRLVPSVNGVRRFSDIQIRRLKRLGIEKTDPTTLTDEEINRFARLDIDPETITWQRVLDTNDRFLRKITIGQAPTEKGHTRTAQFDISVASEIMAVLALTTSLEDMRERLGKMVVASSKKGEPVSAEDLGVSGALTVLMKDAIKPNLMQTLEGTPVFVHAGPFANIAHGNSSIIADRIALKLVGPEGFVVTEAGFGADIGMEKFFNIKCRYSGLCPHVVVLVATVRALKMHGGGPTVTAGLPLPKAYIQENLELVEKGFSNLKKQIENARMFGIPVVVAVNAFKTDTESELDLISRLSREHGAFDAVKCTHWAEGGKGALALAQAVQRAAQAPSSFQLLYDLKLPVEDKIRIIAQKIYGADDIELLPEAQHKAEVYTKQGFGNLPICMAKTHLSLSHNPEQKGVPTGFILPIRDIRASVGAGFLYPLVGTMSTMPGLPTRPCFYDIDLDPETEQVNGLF
Chain of UniProt Q9BRP4 (Q9BRP4 whole entry, looked up): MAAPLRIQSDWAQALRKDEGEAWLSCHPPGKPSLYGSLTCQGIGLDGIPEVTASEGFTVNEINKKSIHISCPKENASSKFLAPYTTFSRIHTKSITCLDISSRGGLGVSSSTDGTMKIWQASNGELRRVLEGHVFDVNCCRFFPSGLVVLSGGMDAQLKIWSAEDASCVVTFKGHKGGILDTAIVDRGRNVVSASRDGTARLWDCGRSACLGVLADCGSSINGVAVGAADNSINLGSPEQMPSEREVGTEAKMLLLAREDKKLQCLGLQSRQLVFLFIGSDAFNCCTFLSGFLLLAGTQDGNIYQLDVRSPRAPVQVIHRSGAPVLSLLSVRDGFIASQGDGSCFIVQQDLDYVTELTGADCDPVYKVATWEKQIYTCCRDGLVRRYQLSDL
Chain of UniProt Q9HCD5 (Q9HCD5 whole entry, looked up): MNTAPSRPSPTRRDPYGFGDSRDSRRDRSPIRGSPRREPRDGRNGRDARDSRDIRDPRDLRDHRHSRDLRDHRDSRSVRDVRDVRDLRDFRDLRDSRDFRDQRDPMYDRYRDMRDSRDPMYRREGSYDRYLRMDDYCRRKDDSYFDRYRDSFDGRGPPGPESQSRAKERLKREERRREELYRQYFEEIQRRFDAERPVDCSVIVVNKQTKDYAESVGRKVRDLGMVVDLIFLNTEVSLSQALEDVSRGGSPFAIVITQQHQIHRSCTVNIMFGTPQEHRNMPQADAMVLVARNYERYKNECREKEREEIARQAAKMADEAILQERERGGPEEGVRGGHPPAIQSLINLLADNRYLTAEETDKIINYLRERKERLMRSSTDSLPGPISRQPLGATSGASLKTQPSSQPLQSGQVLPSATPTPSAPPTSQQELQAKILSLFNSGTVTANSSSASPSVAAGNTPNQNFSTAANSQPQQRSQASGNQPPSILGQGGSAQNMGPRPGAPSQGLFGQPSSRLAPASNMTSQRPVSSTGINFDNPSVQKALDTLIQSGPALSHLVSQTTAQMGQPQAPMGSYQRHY
Chain of UniProt Q9Y5B8 (Q9Y5B8 whole entry, looked up): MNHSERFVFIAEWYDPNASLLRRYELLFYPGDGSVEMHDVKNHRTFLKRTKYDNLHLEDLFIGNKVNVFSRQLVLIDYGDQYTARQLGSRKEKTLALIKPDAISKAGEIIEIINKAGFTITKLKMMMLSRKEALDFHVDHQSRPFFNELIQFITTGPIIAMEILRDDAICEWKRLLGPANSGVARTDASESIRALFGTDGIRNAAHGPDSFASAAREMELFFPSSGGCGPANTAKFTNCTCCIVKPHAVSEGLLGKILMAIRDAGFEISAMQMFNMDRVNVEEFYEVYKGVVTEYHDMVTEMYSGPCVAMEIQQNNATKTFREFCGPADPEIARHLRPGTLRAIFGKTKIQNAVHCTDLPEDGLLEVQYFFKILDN
Chain of UniProt Q8WVJ2 (Q8WVJ2 whole entry, looked up): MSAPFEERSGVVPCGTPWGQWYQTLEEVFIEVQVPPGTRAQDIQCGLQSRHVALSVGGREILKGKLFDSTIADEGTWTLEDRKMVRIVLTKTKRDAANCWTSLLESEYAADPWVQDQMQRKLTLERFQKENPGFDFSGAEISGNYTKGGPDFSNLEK
Chain of UniProt Q9BT67 (Q9BT67 whole entry, looked up): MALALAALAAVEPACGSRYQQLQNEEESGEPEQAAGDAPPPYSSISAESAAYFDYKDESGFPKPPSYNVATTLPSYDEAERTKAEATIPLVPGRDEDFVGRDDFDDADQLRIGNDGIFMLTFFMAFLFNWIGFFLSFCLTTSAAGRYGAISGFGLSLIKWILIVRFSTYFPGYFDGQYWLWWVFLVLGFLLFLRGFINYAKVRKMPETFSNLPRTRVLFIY
Chain of UniProt P25208 (P25208 whole entry, looked up): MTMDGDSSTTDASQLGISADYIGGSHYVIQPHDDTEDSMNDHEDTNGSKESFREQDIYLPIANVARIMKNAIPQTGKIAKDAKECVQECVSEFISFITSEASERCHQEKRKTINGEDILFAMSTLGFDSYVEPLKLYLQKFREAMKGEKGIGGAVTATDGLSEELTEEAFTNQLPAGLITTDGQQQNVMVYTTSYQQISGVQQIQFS

| Target | log2 fold change (saracatinib) | log2 fold change (sotrastaurin) | log2 fold change (alvocidib) | log2 fold change (Tubastatin A) | log2 fold change [1] | log2 fold change (defactinib) | log2 fold change (rucaparib) | log2 fold change [2] | log2 fold change (encorafenib) | log2 fold change [3] | log2 fold change [4] | log2 fold change (filanesib) | log2 fold change (zotarolimus) | log2 fold change (idasanutlin) | log2 fold change (alisertib) | log2 fold change [5] | log2 fold change (gefitinib) | log2 fold change [6] | log2 fold change (lapatinib) | log2 fold change (pictilisib) |
| --- | --- | --- | --- | --- | --- | --- | --- | --- | --- | --- | --- | --- | --- | --- | --- | --- | --- | --- | --- | --- |
| NT5DC1 (UniProt Q5TFE4) | -0.012 | 0.026 | -0.049 | 0 | 0.115 | -0.004 | -0.057 | -0.058 | -0.029 | 0.037 | 0.016 | -0.067 | 0.019 | -0.122 | -0.015 | 0.04 | 0.018 | 0.02 | 0.074 | 0.097 |
| OXA1L (UniProt Q15070) | 0.018 | 0.003 | -0.01 | -0.036 | 0.004 | 0.005 | -0.029 | -0.054 | -0.027 | 0.031 | -0.023 | -0.123 | 0.009 | -0.029 | 0.003 | -0.186 | -0.004 | 0.053 | 0.013 | 0.058 |
| PAAF1 (UniProt Q9BRP4) | 0.056 | 0.016 | -0.075 | -0.008 | -0.006 | -0.034 | 0.012 | -0.008 | -0.004 | 0.004 | -0.013 | -0.082 | -0.008 | -0.026 | -0.062 | 0.026 | -0.002 | 0.047 | 0.027 | 0.048 |
| NFYB (UniProt P25208) | 0.111 | -0.084 | 0.162 | -0.143 | 0 | -0.001 | -0.099 | -0.019 | -0.051 | 0.03 | 0.245 | -0.036 | -0.024 | 0.066 | -0.097 | -0.047 | 0.039 | 0.02 | 0.078 | -0.155 |
| NUDT1 (UniProt P36639) | 0.068 | 0.043 | -0.038 | 0.193 | 0.05 | 0.019 | 0.416 | 0.196 | -0.03 | -0.074 | 0.043 | -0.06 | -0.068 | -0.169 | -0.017 | 0.11 | 0.354 | -0.046 | -0.016 | -0.01 |
| OPHN1 (UniProt O60890) | -0.033 | 0.011 | 0.094 | -0.008 | -0.036 | – | -0.011 | -0.01 | 0.038 | – | -0.261 | -0.004 | -0.049 | -0.015 | -0.036 | – | -0.002 | 0.04 | – | 0.242 |
| NCOA5 (UniProt Q9HCD5) | 0.002 | 0.188 | – | – | -0.081 | – | – | -0.04 | – | – | 0.046 | 0.209 | – | – | – | 0.04 | 0.145 | – | 0.047 | -0.043 |
| NME7 (UniProt Q9Y5B8) | -0.109 | -0.017 | -0.117 | 0.054 | 0.016 | -0.047 | 0.006 | -0.001 | 0.086 | -0.006 | -0.1 | 0.124 | 0.058 | -0.041 | 0.054 | 0.015 | – | -0.077 | -0.046 | 0.071 |
| MPHOSPH8 isoform 2 (UniProt Q99549) | 0.088 | 0.018 | 0.005 | 0 | – | 0.015 | – | -0.064 | – | 0.013 | -0.002 | 0.128 | -0.191 | 0.062 | -0.016 | 0.032 | – | 0.125 | 0.024 | – |
| MINK1 (UniProt Q8N4C8) | -0.052 | -0.009 | -0.027 | -0.015 | -0.007 | -0.069 | -0.033 | -0.029 | 0.044 | 0.012 | -0.054 | -0.003 | 0.014 | 0.013 | -0.042 | -0.064 | – | 0.024 | 0.024 | -0.019 |
| NUDCD2 (UniProt Q8WVJ2) | -0.115 | -0.123 | -0.139 | 0.051 | 0.002 | -0.256 | -0.053 | 0 | 0.048 | 0 | 0.072 | -0.016 | 0.065 | 0.075 | -0.011 | 0.117 | 0.083 | -0.018 | -0.038 | 0.014 |
| MPP1 (UniProt Q00013) | -0.023 | -0.085 | -0.022 | 0.051 | 0.073 | -0.082 | 0.104 | 0.059 | 0.067 | -0.047 | 0.024 | -0.041 | -0.027 | 0.069 | 0.032 | 0.016 | 0.114 | -0.074 | 0.032 | 0.096 |
| NA, A0A2R8Y3M9 | 0.171 | 0.191 | 0.214 | – | – | – | – | -0.04 | – | – | -0.086 | 0.079 | -0.419 | 0.279 | – | -0.123 | -0.168 | – | -0.037 | -0.35 |
| MTHFD1, A0A384N5Y3 | -0.047 | 0.025 | -0.129 | 0.032 | – | -0.173 | -0.039 | -0.004 | -0.003 | -0.036 | – | -0.025 | -0.032 | 0.024 | -0.011 | 0.055 | 0.075 | 0.001 | -0.016 | 0.107 |
| MSL1 (UniProt Q68DK7) | -0.026 | 0.052 | – | – | -0.253 | -0.069 | -0.042 | 0.04 | -0.088 | -0.017 | -0.163 | -0.013 | – | -0.113 | -0.081 | 0.275 | 0.04 | -0.012 | -0.117 | 0.197 |
| NDFIP1 (UniProt Q9BT67) | -0.274 | -0.028 | -0.088 | 0.056 | 0.124 | 0.015 | 0.286 | -0.187 | -0.001 | -0.115 | 0.051 | -0.134 | 0.106 | -0.034 | -0.105 | – | -0.155 | -0.14 | – | 0.228 |
| NCK1 (UniProt P16333) | -0.198 | -0.521 (active) | -0.005 | 0.126 | -0.071 | -0.125 | – | 0.158 | – | -0.122 | 0.049 | -0.054 | 0.13 | -0.001 | -0.127 | -0.165 | 0.002 | -0.024 | -0.066 | – |
| MYLK (UniProt Q15746) | 0.177 | -0.036 | -0.091 | 0.036 | 0.716 | -0.034 | -0.083 | -0.079 | 0.337 | -0.216 | -0.293 | 0.041 | 0.01 | – | -0.095 | 0.043 | 0.342 | 0.16 | 0.06 | 0.098 |
